High-throughput results deposited in PubChem by National Center for Advancing Translational Sciences (NCATS).
This is a sample that favours compounds with a hit; in the whole collection about 5.6% have one here.
PKM2 act: activators of human pyruvate kinase M2. P14618. purified PKM2, Kinase-Glo ATP luminescence, activation; response scale: 0% is enzyme alone, no compound. Potency, µM (titrated, usually from 57.5 µM), without a hit: at the top dose activation, hits mostly activators. 260,000 tested, 0.34% active. AID 1631; note: potency is the fitted concentration of half-maximal effect; nearly all actives have a fitted effect of over 55% in size
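Purified hPK-M2 (>95% pure) converted ADP (0.1 mM final) to ATP with 0.5 mM PEP in 50 mM imidazole pH7.2, KCl, MgCl2, Tween 20, BSA; 1 h at room temperature. ATP detected by Kinase-Glo luminescence.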
RORgamma inh: inhibitors of mouse ROR gamma transcriptional activity. Drosophila S2 Gal4-RORgamma UAS-luciferase reporter, 20 h. Potency, µM (highest dose often 53.6 µM), without a hit: top-dose activity change, negative = inhibition, actives largely listed as inhibitors. 310,000 tested, 5.4% active; note: potency is the fitted concentration of half-maximal effect; nearly all actives have a fitted effect of over 60% in size
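Luciferase reporter read in Schneider cells carrying Gal4-RORγ (mouse) and UAS-Photinus luciferase; cells given compound 1 h before 700 uM copper sulfate induction, then incubated 20 h at ambient temperature.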
CtBP-E1A inh: inhibitors of CtBP/E1A interaction; AlphaScreen GST-E1A/His-CtBP binding, 1536-well; active compounds read low; 340,000 tested, 0.49% active; activity change, % (no concentration beside the values); in the data active = activity change below about -65%; inconclusive = mostly about -30% to -63%
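Protein mix (5X: 125 nM each GST-E1A, His-CtBP) was incubated with pinned compound 2 h at 37 deg C in dark, in 50 mM Tris pH 8.0 buffer with 300 mM NaCl. Glutathione donor and nickel acceptor beads followed; AlphaScreen signal read after 1 h.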
Gal4-VP16 FLuc: inhibits Gal4-VP16 luciferase reporter, ROR gamma counter-screen; Drosophila S2 Gal4-VP16 UAS-luciferase, luminescence, 20 h; Potency, µM (top dose mostly 53.6 µM), inactives show at the top dose activity, negative = inhibition, actives largely listed as inhibitors; 310,000 tested, 3.5% active; AID 2546;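 note: Gal4-VP16 expression switched on by copper sulfate through the metallothionein promoter; potency is the fitted concentration of half-maximal effect; nearly all actives have a fitted effect of over 50% in size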
Six1-Eya2 inh: Six1/Eya2 interaction inhibition; 360,000 tested, 0.56% active; activity change, % (test concentration not listed); AlphaScreen GST-Six1/His-Eya2 binding, biochemical; active compounds read low; in the data active = activity change below about -65%; inconclusive = mostly about -30% to -63%
Target sequence (O00167 whole entry, looked up): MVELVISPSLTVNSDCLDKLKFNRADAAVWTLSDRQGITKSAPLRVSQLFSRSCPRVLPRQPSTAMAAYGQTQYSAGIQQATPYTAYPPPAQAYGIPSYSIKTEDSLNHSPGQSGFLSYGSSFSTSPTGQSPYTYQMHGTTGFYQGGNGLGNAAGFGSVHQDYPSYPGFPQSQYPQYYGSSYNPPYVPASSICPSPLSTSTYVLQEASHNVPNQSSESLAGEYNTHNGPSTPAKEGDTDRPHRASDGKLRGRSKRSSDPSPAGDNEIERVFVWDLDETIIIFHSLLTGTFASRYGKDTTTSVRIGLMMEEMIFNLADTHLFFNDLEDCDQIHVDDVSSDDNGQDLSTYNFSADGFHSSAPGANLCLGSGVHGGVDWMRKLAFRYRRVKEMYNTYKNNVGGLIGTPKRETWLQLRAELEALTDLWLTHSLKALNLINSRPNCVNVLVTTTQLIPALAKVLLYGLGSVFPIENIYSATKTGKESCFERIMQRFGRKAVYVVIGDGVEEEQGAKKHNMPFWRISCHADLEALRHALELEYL
Target sequence (Q15475 whole entry, looked up): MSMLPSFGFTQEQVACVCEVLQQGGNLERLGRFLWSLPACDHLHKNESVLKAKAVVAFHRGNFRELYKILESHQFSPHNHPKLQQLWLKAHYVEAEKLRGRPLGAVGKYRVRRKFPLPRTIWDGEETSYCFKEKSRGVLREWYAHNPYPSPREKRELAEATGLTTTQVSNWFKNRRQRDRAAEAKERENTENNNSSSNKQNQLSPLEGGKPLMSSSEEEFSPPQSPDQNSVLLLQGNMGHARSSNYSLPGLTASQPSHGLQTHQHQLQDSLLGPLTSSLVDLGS
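Compounds are tested against tagged Six1 and Eya2 proteins bridged by glutathione donor and nickel acceptor beads; after a one-hour incubation at 37 °C without light, AlphaScreen emission is recorded.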
* = called active by the depositor; ? = inconclusive; / = no result shown; ! = not confirmed by another sample; [ ] = dose if it differs, or a comment. Unless noted, calls come from the whole dose curve; as a rule, active = well fitted curve in the direction sought with a large enough effect; inconclusive = small, poorly fitted or top-dose-only effect, or another doubt; inactive = no such curve, though single readings can be large; an effect the other way counts as inactive or inconclusive. % is set by controls: 0 for no effect and ±100 for the full control effect.

SMILES	PKM2 act	RORgamma inh	CtBP-E1A inh	Gal4-VP16 FLuc	Six1-Eya2 inh
COC(=O)c1ccc(NC(=S)NC2CC2)cc1	8.2%	?	/	27.3%	3.5
CCOc1cc(/C=N/Nc2ncc(C)c(=O)[nH]2)ccc1O	/	50.2%	-80.5*	-11.3%	?
CCn1c(-c2cc(-c3ccc(C)cc3)nc3ccccc23)n[nH]c1=S	-11.5%	1.12µM*	-1.2	-19.4%	-8.8
Cc1cccc(CN2CCCC(C(=O)c3ccc4c5c(cccc35)CC4)C2)n1 (stereo unspecified)	3.7%	3.98µM*	-11.7	12.6µM*	-14.4
CC(C)c1ccc(C2CC(c3ccc(Br)cc3)=NN2C(N)=S)cc1 (stereo unspecified)	?	1.78µM*	-23.2	5.62µM*	-12.9
CCCC(=O)Nc1cccc(NC(=O)c2cccc([N+](=O)[O-])c2C)c1	8.3%	27.1%	3.5	-0.8%	-3.7
CN=C1N[C@H](c2ccccc2)N(c2ccccc2)S1	/	10µM*	/	28.2µM*	/
O=C(N/N=C/c1ccccn1)c1ccc([N+](=O)[O-])cc1	/	0.6%	-21.9	-13.0%	-11.6
O=C(CCCCCCCC(=O)N1CCCC1)N1CCCC1	/	/	1.9	/	11.3
O=c1[nH][nH]c(=S)n1-c1ccccc1C(F)(F)F	2.1%	3.5%	/	-2.9%	/
Cc1cc(=O)oc2cc(OCC(=O)N/N=C/c3ccccc3O)ccc12	/	2.24µM*	-2.6	-18.7%	-5.4
CCOn1c(-n2nc(C)cc2C)nc2ccccc2c1=O	4.3%	-34.8%	6.8	5.6%	2.9
Cc1cccc(C)c1NC(=O)C(CCc1ccccc1)n1c(=O)c(-c2ccccc2)nc2ccccc21 (stereo unspecified)	/	/	1.1	/	0.6
CCn1cc(CNC(=O)c2ccc(OC3CCN(Cc4ccccn4)CC3)cc2)cn1	8.9%	?	6.4	-2.5%	4.5
O=C(/C=C/c1ccccc1O)c1ccco1	4.5%	7.94µM*	7.0	11.2µM*	-20.9
CC(=O)NS(=O)(=O)c1ccc(NC(=S)NC(=O)CC(C)C)cc1	-8.7%	-6.5%	23.5	-6.1%	5.7
COc1ccccc1-c1coc2cc(OC(=O)/C=C/c3ccccc3)ccc2c1=O	4.6%	6.3%	-67.7*	-11.5%	-17.0
CCc1c(C)sc(NC(=S)Nc2cccnc2)c1C(=O)OC	9.6%	3.55µM*	-4.1	6.31µM*	-5.4
CCOC(=O)Nc1ccc(C(=O)/C=C/c2ccccc2)cc1	0.4%	7.08µM*	5.4	?	0.4
C/C(=N\NC(=O)C1COc2ccccc2O1)c1ccccn1 (stereo unspecified)	-12.1%	1.78µM*	-86.3*	2.82µM*	-90.9*
C/C(CC(=O)NCc1ccc(F)cc1)=N\NC(N)=S	-0.2%	12.6µM*	-2.4	-25.0%	-0.5
Cc1ccc(/C=C/C(=O)N2CCc3ccccc3C2)cc1	5.4%	17.8µM*	4.5	?	0.0
COc1ccc(N/C=C/c2nc(SC)nnc2C)cc1	18.6%	-15.5%	-85.2*	-8.9%	-72.2*
N#Cc1ccc(NN=Nc2ccccc2C#N)cc1	/	/	3.2	/	3.8
CC(=O)c1ccc(Nc2c3ccccc3cc3occc23)cc1	/	11.4%	/	-16.1%	/
SMILES	PKM2 act	RORgamma inh	CtBP-E1A inh	Gal4-VP16 FLuc	Six1-Eya2 inh
COc1ccc2nc(C)cc(SCC(=O)N/N=C/c3ccc(O)c(O)c3)c2c1	25.1µM*	-17.9%	-71.8*	1.3%	-72.2*
COc1cccc(-c2ccc(NC(=O)C3CCCN(Cc4cccc(C)n4)C3)cc2)c1 (stereo unspecified)	/	/	-6.7	/	-9.7
O=C(Cc1ccc(F)cc1)N[C@@H]1c2ccccc2CC[C@@H]1OCc1ccccc1	/	/	-2.2	/	0.4
COc1cc2nc(=S)n3[nH]c(CCn4nc(C)cc4C)nc3c2cc1OC	-1.9%	0.0562µM*	?	0.0891µM*	-27.2
O=C(O)c1cc(NC(=O)c2ccc([N+](=O)[O-])cc2)cc(NC(=O)c2ccc([N+](=O)[O-])cc2)c1	/	2.8%	-6.9	-7.5%	-10.5
O=C(/C=C/C(=O)N1CCc2ccccc2C1)N1CCc2ccccc2C1	-0.6%	?	/	20µM*	5.7
COc1cc(=O)n(C)c2c(OC[C@@H](O)C(C)(C)O)cccc12	/	13.6%[16.9 µM]	/	4.2%[17 µM]	/
O=c1cc(C(Cl)(Cl)Cl)oc2c1ccc1ccccc12	-0.5%	1.41µM*	-10.2	5.62µM*	3.8
COCCN1CCN(C(=O)C2CCC(=O)N(CCc3cccc(F)c3)C2)CC1 (stereo unspecified)	-9.7%	18.1%	22.9	15.5%	4.3
O=C(N/N=C1/CCSC1)c1cc(Br)ccc1O	-7.6%	7.94µM*	-11.9	-11.2%[10 µM]	-6.8
NNc1nncc2ccccc12	/	7.08µM*!	/	?	/
CCCCNc1c([N+](=O)[O-])cc(C(=O)O)cc1[N+](=O)[O-]	-1.0%	6.9%	-13.9	3.4%	5.7
O=C(CCc1nnc(COc2ccccc2)o1)NCc1ccccc1C(F)(F)F	-0.3%	26.3%	-1.4	24.7%	2.6
CC(C)c1ccc(/C=C/C(=O)Nc2nncs2)cc1	-5.6%	12.6µM*	-2.4	-29.8%	2.4
O=C(Nc1ccncc1Cl)c1ccncc1	-7.1%	-5.4%	-0.4	-6.1%	1.0
Cn1nccc1C(=O)Oc1ccc(/C=N/NC(=O)c2ccccc2O)cc1	-0.4%	?	1.4	?	-5.3
O=C(Nc1ccccc1)c1cn2ccccc2n1	-18.4%	?	0.4	2.82µM*	3.4
COC(=O)C1=C2SCC(=O)N2C(N)=C(C#N)C1	-3.2%	-15.4%	-25.0	-2.6%	20.7
Cc1nn(CC(=O)NNC(=S)Nc2ccccc2)c(C)c1[N+](=O)[O-]	-0.2%	8.91µM*	2.2	12.6µM*	-0.9
CCOC(=O)C1CCN(C(=O)c2cc(S(=O)(=O)N3CCc4ccccc43)ccc2OC)CC1	/	/	-3.1	/	-0.8
CCOCCCNC(=S)NCCNc1nc2c(C)cccc2cc1C#N	4.4%	0.251µM*	8.8	3.16µM*	1.6
CCc1ccc(S(=O)(=O)N2CCN(C(=O)c3cccnc3)CC2)cc1	1.4%	4.0%[1.91 µM]	0.7	-10.3%	2.2
